Reference: paper PMC7862700, “An all-to-all approach to the identification of sequence-specific readers for epigenetic DNA modifications on cytosine”

Experiments:
Experiment in all cases: DAPPL (digital affinity profiling via proximity ligation, sequencing); 10 mM Tris-HCl pH 7.5, 50 mM NaCl, 1 mM DTT, 4% glycerol, room temperature, 30 min; GST-TFs on glutathione beads, 16-mer random dsDNA library, 0.1% formaldehyde crosslink after washing; high values mean tight binding
[1] = target: T1, FLI1 (Homo sapiens, UniProt Q01543 1-452); details: protein: recombinant; tags: N-terminal GST; dsDNA, one strand shown
T1 sequence: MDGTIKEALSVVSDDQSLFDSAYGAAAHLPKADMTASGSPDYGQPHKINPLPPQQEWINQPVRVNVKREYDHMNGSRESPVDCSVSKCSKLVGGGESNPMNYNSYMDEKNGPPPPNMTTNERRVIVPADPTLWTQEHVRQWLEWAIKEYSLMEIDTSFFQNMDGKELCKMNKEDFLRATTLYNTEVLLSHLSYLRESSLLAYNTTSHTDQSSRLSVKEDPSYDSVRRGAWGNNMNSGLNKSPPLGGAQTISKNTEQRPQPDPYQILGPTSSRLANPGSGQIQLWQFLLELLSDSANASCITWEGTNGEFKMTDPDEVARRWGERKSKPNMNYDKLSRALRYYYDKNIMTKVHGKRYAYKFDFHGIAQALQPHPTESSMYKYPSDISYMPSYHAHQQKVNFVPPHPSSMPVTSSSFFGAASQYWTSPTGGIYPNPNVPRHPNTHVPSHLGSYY
How it was run: (§1)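 Binding signal is given per hexamer as its read frequency for a factor divided by its frequency in the tag-only sample. GST-fused human transcription factors were expressed in yeast, captured on glutathione beads, barcoded with DNA and pooled with that sample, then incubated with 200 nmole of a 16-mer random double-stranded DNA library in Tris/NaCl/DTT/glycerol buffer for 30 min at room temperature. The pools were then washed, crosslinked, proximity-ligated, amplified by PCR and sequenced on an Illumina NextSeq500.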

[2] = target: T2, ELK1 (Homo sapiens, UniProt P19419 1-428); details: protein: recombinant; tags: N-terminal GST; dsDNA, one strand shown
T2 sequence: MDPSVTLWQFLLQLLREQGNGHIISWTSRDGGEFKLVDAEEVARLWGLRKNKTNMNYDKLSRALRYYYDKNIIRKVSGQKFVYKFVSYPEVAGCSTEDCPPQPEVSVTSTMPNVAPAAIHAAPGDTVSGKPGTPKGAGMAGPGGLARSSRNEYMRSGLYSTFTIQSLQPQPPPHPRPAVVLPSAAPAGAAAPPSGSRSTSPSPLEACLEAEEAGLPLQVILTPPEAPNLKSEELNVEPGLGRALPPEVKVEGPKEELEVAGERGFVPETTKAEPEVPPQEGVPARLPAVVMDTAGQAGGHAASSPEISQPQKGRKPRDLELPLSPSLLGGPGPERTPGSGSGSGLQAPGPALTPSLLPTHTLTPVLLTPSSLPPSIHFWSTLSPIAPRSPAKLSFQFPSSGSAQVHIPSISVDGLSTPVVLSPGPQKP
How it was run: as §1

[3] = target: T3, GABPA (Homo sapiens, UniProt Q06546 1-454); details: protein: recombinant; tags: N-terminal GST; dsDNA, one strand shown
T3 sequence: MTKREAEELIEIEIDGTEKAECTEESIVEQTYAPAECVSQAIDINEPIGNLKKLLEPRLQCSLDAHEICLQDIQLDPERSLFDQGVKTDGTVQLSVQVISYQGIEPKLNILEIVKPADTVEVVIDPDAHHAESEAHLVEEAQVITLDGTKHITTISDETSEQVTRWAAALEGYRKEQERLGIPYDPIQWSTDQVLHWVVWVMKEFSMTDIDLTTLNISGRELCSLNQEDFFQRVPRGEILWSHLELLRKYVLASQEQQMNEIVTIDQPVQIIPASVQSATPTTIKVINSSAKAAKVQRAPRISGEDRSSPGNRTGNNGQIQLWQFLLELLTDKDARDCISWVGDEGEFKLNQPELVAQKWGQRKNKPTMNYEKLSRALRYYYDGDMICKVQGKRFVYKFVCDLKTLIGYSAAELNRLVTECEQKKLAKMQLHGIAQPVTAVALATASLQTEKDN
How it was run: as §1

[4] = target: T4, ERG (Homo sapiens, UniProt P11308 1-479); details: protein: recombinant; tags: N-terminal GST; dsDNA, one strand shown
T4 sequence: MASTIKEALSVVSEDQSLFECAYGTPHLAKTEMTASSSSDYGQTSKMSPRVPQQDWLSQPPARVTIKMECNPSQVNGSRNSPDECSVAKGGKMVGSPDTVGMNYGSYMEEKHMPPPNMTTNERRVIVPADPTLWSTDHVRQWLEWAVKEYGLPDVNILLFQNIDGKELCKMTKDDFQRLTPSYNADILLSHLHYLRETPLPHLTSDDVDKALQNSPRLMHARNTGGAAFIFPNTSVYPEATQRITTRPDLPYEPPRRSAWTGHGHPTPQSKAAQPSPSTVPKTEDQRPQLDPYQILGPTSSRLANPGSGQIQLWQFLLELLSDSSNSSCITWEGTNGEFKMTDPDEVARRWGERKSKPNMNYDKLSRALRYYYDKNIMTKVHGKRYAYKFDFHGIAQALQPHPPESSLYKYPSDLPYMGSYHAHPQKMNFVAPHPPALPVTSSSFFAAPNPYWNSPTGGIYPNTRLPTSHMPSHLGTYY
How it was run: as §1

[5] = target: ELF1 (Homo sapiens, UniProt P32519 1-619); details: protein: recombinant; tags: N-terminal GST; dsDNA, one strand shown
How it was run: as §1

[6] = target: T5, EHF (Homo sapiens, UniProt Q9NZC4 1-300); details: protein: recombinant; tags: N-terminal GST; dsDNA, one strand shown
T5 sequence: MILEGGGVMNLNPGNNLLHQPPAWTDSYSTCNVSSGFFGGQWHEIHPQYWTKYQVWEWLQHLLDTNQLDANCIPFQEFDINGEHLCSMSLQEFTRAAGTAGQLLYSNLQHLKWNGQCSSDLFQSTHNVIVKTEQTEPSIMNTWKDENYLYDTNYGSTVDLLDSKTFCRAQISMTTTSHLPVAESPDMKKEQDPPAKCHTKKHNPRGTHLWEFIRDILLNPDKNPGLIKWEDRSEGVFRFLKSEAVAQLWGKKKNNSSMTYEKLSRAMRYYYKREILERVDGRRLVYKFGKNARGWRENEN
How it was run: as §1

[7] = target: SPI1 (Homo sapiens, UniProt P17947 1-270); details: protein: recombinant; tags: N-terminal GST; dsDNA, one strand shown
How it was run: as §1

[8] = target: SPIB (Homo sapiens, UniProt Q01892 1-262); details: protein: recombinant; tags: N-terminal GST; dsDNA, one strand shown
How it was run: as §1

[9] = target: T6, ELK3 (Homo sapiens, UniProt P41970 1-407); details: protein: recombinant; tags: N-terminal GST; dsDNA, one strand shown
T6 sequence: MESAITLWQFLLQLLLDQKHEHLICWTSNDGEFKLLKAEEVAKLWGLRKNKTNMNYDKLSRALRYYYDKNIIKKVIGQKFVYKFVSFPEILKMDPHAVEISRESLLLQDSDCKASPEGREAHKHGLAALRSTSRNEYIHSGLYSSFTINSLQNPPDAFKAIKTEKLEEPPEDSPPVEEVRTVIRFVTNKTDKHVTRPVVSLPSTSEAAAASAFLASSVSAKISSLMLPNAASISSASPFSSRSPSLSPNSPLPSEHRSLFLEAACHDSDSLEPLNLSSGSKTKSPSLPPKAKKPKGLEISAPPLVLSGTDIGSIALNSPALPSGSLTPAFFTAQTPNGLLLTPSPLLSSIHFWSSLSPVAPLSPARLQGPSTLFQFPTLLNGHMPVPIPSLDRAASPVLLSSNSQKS
How it was run: as §1

[10] = target: T7, FEV (Homo sapiens, UniProt Q99581 1-238); details: protein: recombinant; tags: N-terminal GST; dsDNA, one strand shown
T7 sequence: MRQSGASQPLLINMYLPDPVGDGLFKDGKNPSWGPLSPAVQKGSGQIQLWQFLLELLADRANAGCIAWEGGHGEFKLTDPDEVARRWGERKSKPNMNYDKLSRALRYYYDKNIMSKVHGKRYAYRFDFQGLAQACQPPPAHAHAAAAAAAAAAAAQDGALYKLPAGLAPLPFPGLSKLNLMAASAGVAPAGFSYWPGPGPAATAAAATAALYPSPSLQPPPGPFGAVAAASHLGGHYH
How it was run: as §1

[11] = target: ETV5 (Homo sapiens, UniProt P41161 1-510); details: protein: recombinant; tags: N-terminal GST; dsDNA, one strand shown
How it was run: as §1

[12] = target: HSF1 (Homo sapiens, UniProt Q00613 1-529); details: protein: recombinant; tags: N-terminal GST; chain copies: 3; dsDNA, one strand shown
How it was run: as §1

[13] = target: T8, SPIC (Homo sapiens, UniProt Q8N5J4 1-248); details: protein: recombinant; tags: N-terminal GST; dsDNA, one strand shown
T8 sequence: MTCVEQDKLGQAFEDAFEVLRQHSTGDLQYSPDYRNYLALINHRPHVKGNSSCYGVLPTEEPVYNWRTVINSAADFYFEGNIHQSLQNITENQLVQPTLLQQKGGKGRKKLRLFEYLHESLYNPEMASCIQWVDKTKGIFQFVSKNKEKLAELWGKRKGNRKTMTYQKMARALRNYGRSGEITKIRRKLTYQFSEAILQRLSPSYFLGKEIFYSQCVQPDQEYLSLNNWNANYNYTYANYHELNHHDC
How it was run: as §1

[14] = target: ELF4 (Homo sapiens, UniProt Q99607 1-663); details: protein: recombinant; tags: N-terminal GST; dsDNA, one strand shown
How it was run: as §1

[15] = target: T9, ELK4 (Homo sapiens, UniProt P28324-2 1-405); details: protein: recombinant; tags: N-terminal GST; dsDNA, one strand shown
T9 sequence: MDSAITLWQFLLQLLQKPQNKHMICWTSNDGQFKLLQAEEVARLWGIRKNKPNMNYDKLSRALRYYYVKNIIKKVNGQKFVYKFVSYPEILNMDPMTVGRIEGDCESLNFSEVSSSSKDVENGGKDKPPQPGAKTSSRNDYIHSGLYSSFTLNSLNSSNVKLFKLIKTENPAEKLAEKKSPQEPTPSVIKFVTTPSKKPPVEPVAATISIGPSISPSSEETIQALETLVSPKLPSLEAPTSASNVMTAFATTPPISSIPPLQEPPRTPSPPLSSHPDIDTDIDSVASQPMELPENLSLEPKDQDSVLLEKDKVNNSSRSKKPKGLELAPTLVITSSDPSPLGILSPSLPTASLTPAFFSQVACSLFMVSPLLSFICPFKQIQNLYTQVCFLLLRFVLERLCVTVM
How it was run: as §1

[16] = target: T10, ETV2 (Homo sapiens, UniProt O00321 1-342); details: protein: recombinant; tags: N-terminal GST; dsDNA, one strand shown
T10 sequence: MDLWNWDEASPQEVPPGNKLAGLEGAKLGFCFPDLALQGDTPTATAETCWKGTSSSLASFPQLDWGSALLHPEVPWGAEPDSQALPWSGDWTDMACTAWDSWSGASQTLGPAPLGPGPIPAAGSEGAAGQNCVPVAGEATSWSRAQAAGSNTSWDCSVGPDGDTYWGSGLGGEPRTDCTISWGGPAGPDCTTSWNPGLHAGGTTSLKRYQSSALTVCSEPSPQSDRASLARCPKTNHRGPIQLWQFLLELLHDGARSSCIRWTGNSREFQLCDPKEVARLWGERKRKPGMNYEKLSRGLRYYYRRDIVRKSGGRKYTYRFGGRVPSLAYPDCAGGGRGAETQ
How it was run: as §1

[17] = target: T11, ELF3 (Homo sapiens, UniProt P78545 1-371); details: protein: recombinant; tags: N-terminal GST; dsDNA, one strand shown
T11 sequence: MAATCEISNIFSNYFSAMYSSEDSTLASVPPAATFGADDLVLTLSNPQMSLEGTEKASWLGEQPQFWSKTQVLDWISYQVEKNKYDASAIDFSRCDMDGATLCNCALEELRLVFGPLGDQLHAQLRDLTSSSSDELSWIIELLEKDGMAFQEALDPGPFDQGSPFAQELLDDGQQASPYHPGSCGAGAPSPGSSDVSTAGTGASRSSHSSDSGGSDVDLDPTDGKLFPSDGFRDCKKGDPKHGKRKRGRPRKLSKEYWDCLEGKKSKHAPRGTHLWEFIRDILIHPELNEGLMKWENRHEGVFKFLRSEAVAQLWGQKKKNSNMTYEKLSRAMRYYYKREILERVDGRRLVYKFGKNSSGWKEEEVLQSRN
How it was run: as §1

[18] = target: CRX (Homo sapiens, UniProt O43186 1-299); details: protein: recombinant; tags: N-terminal GST; dsDNA, one strand shown
How it was run: as §1

[19] = target: ETV1 (Homo sapiens, UniProt P50549 1-477); details: protein: recombinant; tags: N-terminal GST; dsDNA, one strand shown
How it was run: as §1

Sequence of ELF1 (P32519 whole entry): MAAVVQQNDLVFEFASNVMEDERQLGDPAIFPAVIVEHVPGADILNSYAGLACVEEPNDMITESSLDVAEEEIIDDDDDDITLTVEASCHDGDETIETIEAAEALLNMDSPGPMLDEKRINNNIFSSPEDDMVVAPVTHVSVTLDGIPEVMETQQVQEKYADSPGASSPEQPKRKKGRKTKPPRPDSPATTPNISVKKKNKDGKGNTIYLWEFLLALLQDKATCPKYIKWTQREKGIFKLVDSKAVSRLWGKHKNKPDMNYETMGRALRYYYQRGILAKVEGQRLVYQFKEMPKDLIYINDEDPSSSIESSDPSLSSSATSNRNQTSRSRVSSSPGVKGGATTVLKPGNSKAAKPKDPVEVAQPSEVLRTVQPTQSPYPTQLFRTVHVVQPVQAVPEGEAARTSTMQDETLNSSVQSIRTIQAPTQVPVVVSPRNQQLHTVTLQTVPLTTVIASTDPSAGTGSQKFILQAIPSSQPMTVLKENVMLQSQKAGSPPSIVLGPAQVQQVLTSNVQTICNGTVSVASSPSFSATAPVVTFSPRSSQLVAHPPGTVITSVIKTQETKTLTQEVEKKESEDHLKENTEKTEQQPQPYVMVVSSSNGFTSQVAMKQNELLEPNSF
Sequence of ETV1 (P50549 whole entry): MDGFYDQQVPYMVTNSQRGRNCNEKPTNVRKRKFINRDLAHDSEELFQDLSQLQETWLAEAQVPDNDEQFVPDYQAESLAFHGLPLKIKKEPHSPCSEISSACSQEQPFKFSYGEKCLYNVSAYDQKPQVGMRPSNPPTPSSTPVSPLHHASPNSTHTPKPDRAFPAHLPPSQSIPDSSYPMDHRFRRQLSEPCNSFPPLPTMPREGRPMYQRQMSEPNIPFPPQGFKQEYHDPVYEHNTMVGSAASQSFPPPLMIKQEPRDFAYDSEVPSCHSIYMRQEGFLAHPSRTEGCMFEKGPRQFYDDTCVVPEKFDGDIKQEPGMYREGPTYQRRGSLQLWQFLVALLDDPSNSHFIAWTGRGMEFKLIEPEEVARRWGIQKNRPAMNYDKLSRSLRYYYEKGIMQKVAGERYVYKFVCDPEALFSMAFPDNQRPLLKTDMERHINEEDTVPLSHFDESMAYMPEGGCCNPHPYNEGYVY
Sequence of ETV5 (P41161 whole entry): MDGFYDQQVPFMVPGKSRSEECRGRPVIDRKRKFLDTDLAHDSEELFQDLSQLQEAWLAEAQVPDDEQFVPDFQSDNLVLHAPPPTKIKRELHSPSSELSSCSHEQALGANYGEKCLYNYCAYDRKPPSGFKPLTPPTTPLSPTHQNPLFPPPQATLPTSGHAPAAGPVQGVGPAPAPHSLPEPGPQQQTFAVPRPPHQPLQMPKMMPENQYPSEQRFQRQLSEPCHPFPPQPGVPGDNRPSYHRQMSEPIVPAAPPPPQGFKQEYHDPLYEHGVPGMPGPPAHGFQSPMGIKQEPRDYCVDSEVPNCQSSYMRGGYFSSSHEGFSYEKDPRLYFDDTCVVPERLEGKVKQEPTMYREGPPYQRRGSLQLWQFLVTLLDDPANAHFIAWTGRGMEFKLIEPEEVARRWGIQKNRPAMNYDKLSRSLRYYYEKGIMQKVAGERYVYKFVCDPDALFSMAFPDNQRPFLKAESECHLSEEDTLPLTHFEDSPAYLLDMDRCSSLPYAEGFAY
Sequence of ELF4 (Q99607 whole entry): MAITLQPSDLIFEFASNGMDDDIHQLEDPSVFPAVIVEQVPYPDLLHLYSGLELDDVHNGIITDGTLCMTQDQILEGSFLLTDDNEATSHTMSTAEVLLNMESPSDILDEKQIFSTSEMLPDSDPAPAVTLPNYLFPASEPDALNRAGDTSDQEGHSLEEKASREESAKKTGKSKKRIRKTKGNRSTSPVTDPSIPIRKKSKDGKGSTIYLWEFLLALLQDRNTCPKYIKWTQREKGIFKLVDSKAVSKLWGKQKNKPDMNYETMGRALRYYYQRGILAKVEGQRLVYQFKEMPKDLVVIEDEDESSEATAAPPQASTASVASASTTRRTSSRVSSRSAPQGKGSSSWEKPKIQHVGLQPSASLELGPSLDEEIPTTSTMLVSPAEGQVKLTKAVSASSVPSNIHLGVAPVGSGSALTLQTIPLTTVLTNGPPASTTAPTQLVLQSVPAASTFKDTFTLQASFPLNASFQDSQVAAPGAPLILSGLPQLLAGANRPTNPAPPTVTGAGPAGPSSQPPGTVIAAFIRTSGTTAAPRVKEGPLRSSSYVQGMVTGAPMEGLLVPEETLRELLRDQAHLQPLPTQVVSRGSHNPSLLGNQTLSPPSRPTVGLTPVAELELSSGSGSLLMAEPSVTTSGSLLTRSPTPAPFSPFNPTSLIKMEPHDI
Sequence of CRX (O43186 whole entry): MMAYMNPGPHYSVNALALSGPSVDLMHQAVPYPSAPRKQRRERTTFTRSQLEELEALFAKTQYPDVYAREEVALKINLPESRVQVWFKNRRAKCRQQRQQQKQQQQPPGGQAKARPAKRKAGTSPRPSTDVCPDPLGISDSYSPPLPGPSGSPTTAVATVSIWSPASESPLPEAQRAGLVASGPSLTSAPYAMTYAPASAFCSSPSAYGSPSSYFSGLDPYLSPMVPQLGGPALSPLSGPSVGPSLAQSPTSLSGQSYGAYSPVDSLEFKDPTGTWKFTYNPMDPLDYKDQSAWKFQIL
Sequence of HSF1 (Q00613 whole entry): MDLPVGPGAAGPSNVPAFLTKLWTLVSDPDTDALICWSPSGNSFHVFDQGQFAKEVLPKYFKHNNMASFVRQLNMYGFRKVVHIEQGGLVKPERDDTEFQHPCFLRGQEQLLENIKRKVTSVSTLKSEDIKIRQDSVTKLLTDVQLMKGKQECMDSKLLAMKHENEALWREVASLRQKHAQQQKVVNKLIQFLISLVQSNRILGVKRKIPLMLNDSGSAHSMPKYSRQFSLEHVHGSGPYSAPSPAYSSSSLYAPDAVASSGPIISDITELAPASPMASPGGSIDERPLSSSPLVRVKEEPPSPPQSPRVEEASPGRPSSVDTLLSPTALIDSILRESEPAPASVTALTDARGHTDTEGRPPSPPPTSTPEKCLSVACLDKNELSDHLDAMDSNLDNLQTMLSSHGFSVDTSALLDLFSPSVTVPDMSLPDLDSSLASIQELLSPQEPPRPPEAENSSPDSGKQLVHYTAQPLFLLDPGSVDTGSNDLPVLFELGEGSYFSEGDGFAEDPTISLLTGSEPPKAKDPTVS
Sequence of SPIB (Q01892 whole entry): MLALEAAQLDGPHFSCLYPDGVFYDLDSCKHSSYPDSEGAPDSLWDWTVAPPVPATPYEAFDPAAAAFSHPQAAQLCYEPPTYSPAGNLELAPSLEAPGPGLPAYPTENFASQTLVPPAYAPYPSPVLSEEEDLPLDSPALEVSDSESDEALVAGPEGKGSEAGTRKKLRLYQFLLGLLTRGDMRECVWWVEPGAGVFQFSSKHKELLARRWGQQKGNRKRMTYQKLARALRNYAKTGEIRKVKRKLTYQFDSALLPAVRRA

CCCGAC
binding signal [1]: 1.31 fold enrichment (6-mer frequency, TF over GST control)
binding signal [2]: 1.28 fold enrichment (6-mer frequency, TF over GST control)
binding signal [3]: 1.39 fold enrichment (6-mer frequency, TF over GST control)
binding signal [4]: 1.43 fold enrichment (6-mer frequency, TF over GST control)
binding signal [5]: 1.42 fold enrichment (6-mer frequency, TF over GST control)
binding signal [6]: 1.31 fold enrichment (6-mer frequency, TF over GST control)
binding signal [7]: 1.29 fold enrichment (6-mer frequency, TF over GST control)
binding signal [8]: 1.44 fold enrichment (6-mer frequency, TF over GST control)
binding signal [9]: 1.43 fold enrichment (6-mer frequency, TF over GST control)
binding signal [10]: 1.38 fold enrichment (6-mer frequency, TF over GST control)
binding signal [11]: 1.31 fold enrichment (6-mer frequency, TF over GST control)
binding signal [12]: 1.19 fold enrichment (6-mer frequency, TF over GST control)
binding signal [13]: 1.53 fold enrichment (6-mer frequency, TF over GST control)
binding signal [14]: 1.29 fold enrichment (6-mer frequency, TF over GST control)
binding signal [15]: 1.43 fold enrichment (6-mer frequency, TF over GST control)
binding signal [16]: 1.46 fold enrichment (6-mer frequency, TF over GST control)
binding signal [17]: 1.53 fold enrichment (6-mer frequency, TF over GST control)
binding signal [18]: 1.06 fold enrichment (6-mer frequency, TF over GST control)
binding signal [19]: 1.36 fold enrichment (6-mer frequency, TF over GST control)
